High-throughput results: PubChem BioAssay, National Center for Advancing Translational Sciences (NCATS)
Most compounds without a hit are left out; they make up all but 2.4% or so of the library.
Pol iota inh – qHTS for Inhibitors of Polymerase Iota. actives 1% (n = 390,000). Pol iota fluorescent replication assay, 10 min. Potency, µM (doses to about 115 µM), hits mostly inhibitors. DNA polymerase iota (Homo sapiens), Q9UNA4
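Pol iota at 10 nM preincubated 15 min with compounds at room temperature; reaction started with fluorescent substrate, 50 nM final. Fluorescence read kinetically at 0 and 10 min; buffer-only wells as negative control.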
Pol kappa inh-1 – qHTS for Inhibitors of Polymerase Kappa; DNA polymerase kappa (Homo sapiens), Q9UBT6; purified Pol kappa, fluorescent DNA synthesis assay, 10 min; Potency, µM (series often up to 107 µM), hits mostly inhibitors; actives 0.53% (n = 400,000); AID 588579, 2011
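10 nM Pol kappa preincubated 15 min at room temperature with compounds, then reaction started with substrate at 50 nM final. Fluorescence read kinetically at 0 and 10 min; buffer-only wells served as negative control.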
FEN1 inh-1 – qHTS Assay for the Inhibitors of Human Flap endonuclease 1 (FEN1) | AID 588795, 2011 | actives 0.35% (n = 390,000) | Potency, µM (top dose mostly 114 µM), actives largely listed as inhibitors | P39748 | Recombinant FEN1 flap cleavage, fluorescence, 15 min; also: nearly all actives have a fitted effect of over 65% in size
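With each library titrated from low to high concentration, compounds met 10 nM FEN1 for 15 min at room temperature before 50 nM substrate was added; readings at 0 and 15 min fed four-parameter Hill curve fits.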
WRN helicase inh-1 – qHTS for Inhibitors of WRN Helicase. Bifunctional 3'-5' exonuclease/ATP-dependent helicase WRN (Homo sapiens), Q14191. Potency, µM (highest dose often 114 µM), hits mostly inhibitors. AID 651768, 2012. actives 0.46% (n = 360,000). WRN helicase unwinding, fluorescent forked duplex, kinetic; also: nearly all actives have a fitted effect of over 55% in size
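WRN at 20 nM final preincubated with compound 15 min at room temperature; reaction started with 100 nM fluorophore/quencher forked duplex oligonucleotide and 2 mM ATP final. Unwinding followed kinetically by red fluorescence (ex 525, em 598 nm).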
Pol eta inh-1 – qHTS for Inhibitors of Polymerase Eta | DNA polymerase eta (Homo sapiens), Q9Y253 | Potency, µM (highest dose often 114 µM), hits mostly inhibitors | actives 1.2% (n = 390,000) | recombinant Pol eta, fluorescent DNA replication assay
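Pol eta at 10 nM preincubated with compounds 15 min at room temperature; reaction started with fluorescent substrate (50 nM final) and read kinetically at 0 and 10 min.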
Pol beta inh – qHTS Assay for Inhibitors of DNA Polymerase Beta. actives 1.3% (n = 340,000). Pol beta primer extension/strand displacement, fluorescence kinetic. P06746. Potency, µM (top dose mostly 114 µM), most hits filed as inhibitors
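Values derive from four-parameter Hill fits of normalized kinetic data: reads at 0 and 10 min following addition of 50 nM substrate to 10 nM Pol beta preincubated 15 min with compound.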
TbPGK inh – qHTS for inhibitors of Phosphogylcerate Kinase: Hit Validation Screen; shares compounds with Pol kappa inh-1; TbPGK coupled GAPDH assay, Kinase-Glo luminescence; Potency, µM (top dose mostly 57.5 µM), actives largely listed as inhibitors; actives 79% (n = 500); AID 686980, 2013; also: nearly all actives have a fitted effect of over 65% in size
POLI cherry-pick – qHTS for Inhibitors of Polymerase Iota: Confirmatory Assay for Cherry-picked Compounds | shares compounds with Pol kappa inh-1 | Pol iota primer extension, TAMRA/BHQ fluorescence | Potency, µM, hits mostly inhibitors | actives 77% (n = 1,500)
GALK inh confirm – Confirmation Assay for Inhibitors of Human Galactokinase (GALK); shares compounds with Pol eta inh-1; AID 2015, 2009; Potency, µM (doses to about 115 µM), usual class: inhibitors; actives 70% (n = 150); purified GALK, Kinase-Glo ATP depletion luminescence
GALK redox cs – Confirmatory Assay for Inhibitors of Human Galactokinase (GALK): Phenol-HRP redox assay counterscreen | actives 40% (n = 150) | AID 2035, 2009 | Potency, µM (series often up to 115 µM), hits mostly inhibitors | Phenol red-HRP H2O2 redox cycling, absorbance 600 nm | shares compounds with Pol eta inh-1
HEK293 tox – Secondary Assay for Inhibitors of Human Galactokinase (GALK): HEK-293 Cell Viability Assay; shares compounds with Pol eta inh-1; HEK-293 viability, ATP luminescence (CellTiter-Glo), 24/48 h; Potency, µM (series often up to 46.1 µM), usual class: inhibitors; actives 10% (n = 170); AID 2547, 2010
Pol kappa inh-2 – qHTS for Inhibitors of Polymerase Kappa: Confirmatory Assay for Cherry-picked Compounds. shares compounds with Pol eta inh-1. purified Pol-kappa, fluorescent strand-displacement substrate. Potency, µM, actives largely listed as inhibitors. actives 76% (n = 920). AID 720501, 2013
Pol eta inh-2 – qHTS for Inhibitors of Polymerase Eta: Confirmatory Assay for Cherry-picked Compounds; AID 720502, 2013; Pol eta primer extension, TAMRA/BHQ fluorescence, 10 min; Potency, µM, usual class: inhibitors; actives 64% (n = 2,600); shares compounds with Pol eta inh-1
FEN1 inh-2 – qHTS Assay for the Inhibitors of FEN1: Confirmatory Assay for Cherry-picked Compounds | actives 79% (n = 880) | AID 720498, 2013 | shares compounds with FEN1 inh-1 | FEN1 flap cleavage, TAMRA/BHQ2 fluorogenic DNA substrate | Potency, µM, actives largely listed as inhibitors; also: nearly all actives have a fitted effect of over 60% in size
WRN helicase inh-2 – qHTS for Inhibitors of WRN Helicase: Confirmatory Assay for Cherry-picked Compounds. shares compounds with WRN helicase inh-1. actives 63% (n = 610). Potency, µM (highest dose often 57.1 µM), most hits filed as inhibitors. WRN helicase DNA unwinding, fluorescence kinetic; also: nearly all actives have a fitted effect of over 65% in size
TO DNA binding – qHTS for Inhibitors of WRN Helicase: Thiazole Orange DNA Binding Counterscreen. shares compounds with WRN helicase inh-1. thiazole orange DNA binding displacement, fluorescence. Potency, µM (doses to about 57.1 µM), hits mostly inhibitors. actives 10% (n = 610);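 also: drop in dye fluorescence marks compound binding to DNA; nearly all actives have a fitted effect of over 60% in size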
BLM helicase inh – qHTS for Inhibitors of WRN Helicase: BLM Helicase Counterscreen for WRN Inhibitors; shares compounds with WRN helicase inh-1; Recombinant BLM helicase DNA unwinding, red fluorescence; Potency, µM (doses to about 57.1 µM), usual class: inhibitors; actives 60% (n = 610); AID 720503, 2013; also: nearly all actives have a fitted effect of over 60% in size
Each line names hits and unclear results; the compound was inactive in the other large screens (follow-up assays come after a bar, where shown). Calls follow the shape of the dose curve; as a rule, active = well fitted curve in the direction sought with a large enough effect; inconclusive = small, poorly fitted or top-dose-only effect, or another doubt; inactive = no such curve, though single readings can be large; an effect the other way counts as inactive or inconclusive.

O=C(Nc1ccc2oc(=O)ccc2c1)c1ccc(-c2cccc([N+](=O)[O-])c2)o1	FEN1 inh-1 inconclusive, WRN helicase inh-1 10µM, Pol eta inh-1 31.6µM, Pol beta inh 2.82µM | POLI cherry-pick 21.2 | WRN helicase inh-2 inconclusive | TO DNA binding inconclusive | BLM helicase inh 1.52µM
COc1ccc(NC(=O)C(Cl)=C(Cl)Cl)cn1	none
CSc1nsc(/C=C/Nc2ccc(F)cc2F)c1C#N	none
O=S(=O)(c1ccccc1C(F)(F)F)N1CCN(c2nc(-c3cccs3)nc3ccccc23)CC1	Pol iota inh inconclusive (no result: WRN helicase inh-1, Pol eta inh-1, Pol beta inh)
CC(=O)NC(Cc1ccc(Cl)cc1)C(=O)NCC(N)C(=O)c1ccccc1 (stereo not drawn)	none (no result: WRN helicase inh-1, Pol eta inh-1, Pol beta inh)
Cc1ccc(C2=NC(=O)/C(=C/c3cc(O)c(O)c(Br)c3)S2)cc1	Pol iota inh 1.26µM, Pol kappa inh-1 1.78µM, FEN1 inh-1 11.2µM, WRN helicase inh-1 7.94µM, Pol eta inh-1 0.794µM, Pol beta inh 1.58µM | POLI cherry-pick 16.8 | Pol kappa inh-2 5.32 | Pol eta inh-2 3.79 | WRN helicase inh-2 1.71µM | TO DNA binding 6.81µM | BLM helicase inh 0.764µM
N#C/C(=C\c1ccc(-c2ccc(C(=O)O)cc2)o1)C(=O)Nc1ccccc1C(=O)O	Pol iota inh inconclusive, Pol kappa inh-1 31.6µM, FEN1 inh-1 inconclusive, Pol eta inh-1 11.2µM, Pol beta inh inconclusive (no result: WRN helicase inh-1) | POLI cherry-pick 67 | Pol kappa inh-2 5.32 | Pol eta inh-2 30.1 | WRN helicase inh-2 inconclusive | TO DNA binding 10.8µM | BLM helicase inh 19.2µM
CS(=O)(=O)c1ccc2c(c1)sc1nc(=O)c(/C=C3/C=CC(=O)C(O)=C3)c(N)n12	Pol iota inh 3.98µM, Pol kappa inh-1 7.94µM, FEN1 inh-1 12.6µM, WRN helicase inh-1 28.2µM, Pol eta inh-1 0.794µM, Pol beta inh 3.16µM | TbPGK inh inconclusive | POLI cherry-pick 6.7 | GALK inh confirm 18.8µM | GALK redox cs inconclusive | HEK293 tox inactive | Pol eta inh-2 1.51 | FEN1 inh-2 37.9 | WRN helicase inh-2 1.92µM | TO DNA binding inactive | BLM helicase inh 3.04µM
COc1ccc(O)c(C(=O)c2cc(SCC(=O)O)c3nc4sc5c(c4c(=O)n3c2)CCCC5)c1	Pol iota inh inconclusive, Pol kappa inh-1 inconclusive, FEN1 inh-1 inconclusive, WRN helicase inh-1 25.1µM, Pol eta inh-1 22.4µM, Pol beta inh inconclusive | POLI cherry-pick 21.2 | Pol eta inh-2 47.8 | FEN1 inh-2 37.9 | WRN helicase inh-2 21.5µM | TO DNA binding inconclusive | BLM helicase inh 5.41µM
O=C(CSc1nc2ccsc2c(=O)n1CC1CCC(C(=O)O)CC1)c1ccc(Cl)cc1 (stereo not drawn)	Pol iota inh 20µM, Pol kappa inh-1 inconclusive, FEN1 inh-1 inconclusive, WRN helicase inh-1 inconclusive, Pol eta inh-1 39.8µM, Pol beta inh 22.4µM | POLI cherry-pick 42.3 | Pol kappa inh-2 59.7 | WRN helicase inh-2 24.1µM | TO DNA binding inactive | BLM helicase inh 15.2µM
O=C(O)c1cccc2cccc(-c3c4ccc(=O)c(O)c-4oc4c(O)c(O)ccc34)c12	Pol iota inh 0.708µM, Pol kappa inh-1 1.12µM, FEN1 inh-1 3.16µM, WRN helicase inh-1 3.55µM (no result: Pol beta inh) | TbPGK inh 0.326µM | POLI cherry-pick 0.67 | Pol eta inh-2 0.953 | FEN1 inh-2 3.38 | WRN helicase inh-2 1.52µM | TO DNA binding 4.29µM | BLM helicase inh 0.383µM
